{
  "source": "PubChem BioAssay (EPA / NIEHS)",
  "note": "Activity calls are given as the source filed them. Rule for the calls: active = hit-call score of the fitted dose curve at least 0.9, where 1 is the maximum; inactive = score below 0.9.",
  "data": [
    {"target": "Cellular tumor antigen p53 (Homo sapiens) (UniProt P04637)", "sequence (P04637 whole entry, looked up)": "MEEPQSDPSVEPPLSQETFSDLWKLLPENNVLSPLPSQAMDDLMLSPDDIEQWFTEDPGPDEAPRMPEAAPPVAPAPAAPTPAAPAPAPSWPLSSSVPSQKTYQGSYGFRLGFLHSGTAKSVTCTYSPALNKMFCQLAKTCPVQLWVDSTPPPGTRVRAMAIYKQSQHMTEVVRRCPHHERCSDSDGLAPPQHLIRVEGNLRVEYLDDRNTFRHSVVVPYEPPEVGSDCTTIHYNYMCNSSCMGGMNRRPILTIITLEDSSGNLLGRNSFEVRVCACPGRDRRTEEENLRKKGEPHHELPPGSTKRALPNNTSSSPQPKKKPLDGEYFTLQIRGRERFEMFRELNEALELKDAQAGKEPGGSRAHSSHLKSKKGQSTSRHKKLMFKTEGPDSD", "assay": "ATG_p53_CIS: Attagene CIS-FACTORIAL HepG2 Assay for human p53 Transcription Factor (AID 2282994)", "details": "HepG2 p53 cis-element reporter, Attagene mRNA; actives raise or lower the signal", "in_short": "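HepG2, transient MRTU transfection (cis promoter elements, endogenous TFs); 24 h dosing; RNA isolation, RT-PCR, 6-FAM primer extension, HpaI digest, CE fluorescence; bidirectional fit vs DMSO.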", "values": [
      {"smiles": "C=C(C)CCO", "outcome": "inactive"},
      {"smiles": "CC(=O)[C@H]1[C@H](C#N)C[C@H]2[C@@H]3CC=C4C[C@@H](O)CC[C@]4(C)[C@H]3CC[C@@]21C", "outcome": "inactive"},
      {"smiles": "CNC(=S)NN", "outcome": "inactive"},
      {"smiles": "CC(=O)OCC(=O)[C@@]12N=C(C)O[C@@H]1C[C@H]1[C@@H]3CCC4=CC(=O)C=C[C@]4(C)[C@H]3[C@@H](O)C[C@@]12C", "outcome": "inactive"},
      {"smiles": "Cc1ccc([N+](=O)[O-])cc1S(=O)(=O)O", "outcome": "inactive"},
      {"smiles": "CC=CC(=O)N(CC)c1ccccc1C", "outcome": "inactive"},
      {"smiles": "CN(C)CCCN(C)C", "outcome": "inactive"},
      {"smiles": "O=C(Nc1ccccc1)c1ccccc1O", "outcome": "inactive"},
      {"smiles": "O=C1CCCN1CCO", "outcome": "inactive"},
      {"smiles": "O=C(c1ccccc1)c1ccc(O)c(O)c1O", "outcome": "inactive"},
      {"smiles": "CC(=O)NS(=O)(=O)c1ccc(N)cc1", "outcome": "inactive"},
      {"smiles": "COc1cc(NC(=O)CC(C)=O)c(OC)cc1Cl", "outcome": "inactive"},
      {"smiles": "O=c1[nH]nc(-c2ccc([N+](=O)[O-])o2)o1", "outcome": "inactive"},
      {"smiles": "Nc1ccc(N=Nc2ccccc2)c(N)n1", "outcome": "inactive"},
      {"smiles": "C=CC=CC=CCCCCC", "outcome": "inactive"},
      {"smiles": "O=C1c2ccccc2C(=O)C1c1nc2ccccc2c(Br)c1O", "outcome": "inactive"},
      {"smiles": "c1ccc(-c2ccccn2)nc1", "outcome": "inactive"},
      {"smiles": "CC(=O)OCCC1CCCCC1", "outcome": "inactive"},
      {"smiles": "CCCCC/C=C\\CCC=O", "outcome": "inactive"},
      {"smiles": "CC1OC1C1CCC2(C)OC2C1", "note": "(configuration not stated)", "outcome": "inactive"},
      {"smiles": "COc1ccc(-c2coc3cc(O)ccc3c2=O)cc1", "outcome": "inactive"},
      {"smiles": "C=C(C)c1cccc(C(C)(C)N=C=O)c1", "outcome": "inactive"}
    ]},
    {"read-out": "not listed separately", "assay": "BSK_3C_TissueFactor: BioMAP Diversity Plus: 3C Assay for Tissue Factor Biomarker Activity (AID 2282997)", "details": "BioMAP 3C HUVEC, tissue factor biomarker readout; actives raise or lower the signal", "in_short": "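HUVEC were treated 24 h, then surface tissue factor measured by ELISA and fitted bidirectionally against DMSO. Parallel SRB total-protein staining assessed overt cytotoxicity at the same time point.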", "values": [
      {"smiles": "O=C1CCCN1CCO", "outcome": "inactive"},
      {"smiles": "C=CC=CC=CCCCCC", "outcome": "inactive"},
      {"smiles": "c1ccc(-c2ccccn2)nc1", "outcome": "inactive"},
      {"smiles": "CC1OC1C1CCC2(C)OC2C1", "note": "(configuration not stated)", "outcome": "inactive"},
      {"smiles": "COc1ccc2nc(N)sc2c1", "outcome": "inactive"}
    ]},
    {"read-out": "not listed separately", "assay": "BSK_3C_uPAR: BioMAP Diversity Plus: 3C Assay for Urokinase-type plasminogen activator receptor (uPAR) Biomarker Activity (AID 2282998)", "details": "BioMAP 3C HUVEC, uPAR biomarker ELISA; actives raise or lower the signal", "in_short": "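ELISA readout of uPAR on human vascular endothelium (umbilical vein primary cells), taken 24 h after chemical dosing. Increases and decreases are both fitted relative to DMSO vehicle.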", "values": [
      {"smiles": "O=C1CCCN1CCO", "outcome": "inactive"},
      {"smiles": "C=CC=CC=CCCCCC", "outcome": "inactive"},
      {"smiles": "c1ccc(-c2ccccn2)nc1", "outcome": "inactive"},
      {"smiles": "CC1OC1C1CCC2(C)OC2C1", "note": "(configuration not stated)", "outcome": "inactive"},
      {"smiles": "COc1ccc2nc(N)sc2c1", "outcome": "inactive"}
    ]},
    {"read-out": "not listed separately", "assay": "BSK_3C_VCAM1: BioMAP Diversity Plus: 3C Assay for Vascular cell adhesion molecule 1 (VCAM1) Biomarker Activity (AID 2282999)", "details": "BioMAP 3C HUVEC, VCAM1 ELISA, cytokine-stimulated; actives raise or lower the signal", "in_short": "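Endothelial cells from human umbilical vein are treated with test chemical. At 24 h, VCAM-1 is measured by ELISA, and responses in either direction are fitted relative to DMSO.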", "values": [
      {"smiles": "O=C1CCCN1CCO", "outcome": "inactive"},
      {"smiles": "C=CC=CC=CCCCCC", "outcome": "inactive"},
      {"smiles": "c1ccc(-c2ccccn2)nc1", "outcome": "inactive"},
      {"smiles": "CC1OC1C1CCC2(C)OC2C1", "note": "(configuration not stated)", "outcome": "inactive"},
      {"smiles": "COc1ccc2nc(N)sc2c1", "outcome": "inactive"}
    ]},
    {"read-out": "not listed separately", "assay": "BSK_4H_Eotaxin3: BioMAP Diversity Plus: 4H Assay for Eotaxin 3 Biomarker Activity (AID 2283000);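 for outcome: CCL26 protein level quantified by ELISA in parallel with SRB cytotoxicity check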", "details": "primary human endothelial cells (HUVEC); actives raise or lower the signal", "in_short": "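Eotaxin-3 (CCL26) levels were measured by ELISA in HUVEC primary cultures 24 h post-dosing. Gain or loss of signal was fitted in both directions, with DMSO serving as baseline and negative control.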", "values": [
      {"smiles": "O=C1CCCN1CCO", "outcome": "inactive"},
      {"smiles": "C=CC=CC=CCCCCC", "outcome": "inactive"},
      {"smiles": "c1ccc(-c2ccccn2)nc1", "AC50": "20 µM (active)"},
      {"smiles": "CC1OC1C1CCC2(C)OC2C1", "note": "(configuration not stated)", "outcome": "inactive"},
      {"smiles": "COc1ccc2nc(N)sc2c1", "outcome": "inactive"}
    ]}
  ]
}
